Assay results: PubChem BioAssay (EPA / NIEHS)
Records with an inconclusive call do not appear. Some compounds were tested as several samples or in several runs, with calls that do not always agree. Activity calls are given as the source filed them. Rule for the calls: active = hit-call score of the fitted dose curve at least 0.9, where 1 is the maximum; inconclusive = response in the unintended direction; inactive = score below 0.9.

Target: Estrogen receptor (Homo sapiens) (UniProt P03372)
Experiment: NVS_NR_hER: NovaScreen (NVS) Nuclear Receptor Binding Assay for human Estrogen Receptor (ER) (AID 2283348)
Procedure: NVS_NR_hER is a biochemical, single-readout assay that uses extracted gene-proteins from MCF7 in a cell-free assay. Measurements were taken 18 hours after chemical dosing in a 96-well plate.NVS_NR_hER is one of one assay component(s) measured or calculated from the NVS_NR_hER assay. It is designed to make measurements of radioligand binding, a form of binding reporter, as detected with scintillation counting signals by Lysate-based radiodetection technology.Data from the assay component NVS_NR_hER was analyzed into 1 assay endpoint. This assay endpoint, NVS_NR_hER, was analyzed in the positive analysis fitting direction relative to DMSO as the negative control and baseline of activity. Using a type of binding reporter, loss-of-signal activity can be used to understand changes in the binding as they relate to the gene ESR1. Furthermore, this assay endpoint can be referred to as a primary readout, because the performed assay has only produced 1 assay endpoint. To generalize the intended target to other relatable targets, this assay endpoint is annotated to the nuclear receptor intended target family, where the subfamily is steroidal.
Binding assays used specific radioligands (tritiated, iodinated) with non-radioactive competitive displacement ligands in agonist or antagonist protocols (as indicated) and various reference compounds and inhibitors to titrate specific binding to receptors and transporters. Most enzyme assays (CYPs, kinases, phosphatases, proteases, HDACs) used recombinant protein and specific substrates (fluorescence mostly, some colorimetric and radioactive) and inhibitors, followed by a biochemical separation of substrate and product. All assays for the biochemical HTS were initially run in duplicate at a single concentration (10 uM for CYP450 assays and 25 uM for all others). […] Each assay was run with positive and negative controls, and concurrent controls on every plate. The follow-up (secondary) screen tested active chemical-pairs in concentration series, as well as a few additional assays not tested in the primary screen, some selected negative inactives, and several cases re-run in the concentration series for confirmatory purposes.

Sequence of Estrogen receptor (Homo sapiens) (P03372 whole entry, looked up): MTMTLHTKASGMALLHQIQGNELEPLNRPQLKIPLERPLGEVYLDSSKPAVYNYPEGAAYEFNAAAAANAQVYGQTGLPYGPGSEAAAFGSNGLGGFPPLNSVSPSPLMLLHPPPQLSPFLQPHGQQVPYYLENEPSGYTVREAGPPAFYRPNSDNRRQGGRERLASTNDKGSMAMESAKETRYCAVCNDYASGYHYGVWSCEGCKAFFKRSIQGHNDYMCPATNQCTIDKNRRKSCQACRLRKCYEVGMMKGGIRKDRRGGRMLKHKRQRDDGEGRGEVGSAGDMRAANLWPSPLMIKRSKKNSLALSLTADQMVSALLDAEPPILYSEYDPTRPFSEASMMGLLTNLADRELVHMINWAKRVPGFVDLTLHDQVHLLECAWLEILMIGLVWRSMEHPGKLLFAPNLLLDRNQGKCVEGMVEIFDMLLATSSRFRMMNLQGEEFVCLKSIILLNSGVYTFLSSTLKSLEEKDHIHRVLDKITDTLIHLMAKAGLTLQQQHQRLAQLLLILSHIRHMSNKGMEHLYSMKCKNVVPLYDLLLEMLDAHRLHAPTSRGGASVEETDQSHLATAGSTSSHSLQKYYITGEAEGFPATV

outcome, inactive:
C#C[C@]1(O)CC[C@H]2[C@@H]3CCC4=Cc5oncc5C[C@]4(C)[C@H]3CC[C@@]21C, CC(=O)[C@H]1CC[C@H]2[C@@H]3CC=C4C[C@@H](O)CC[C@]4(C)[C@H]3CC[C@]12C, CC(C)c1cccc(O)c1, O=Nc1ccc(Nc2ccccc2)cc1, CN(CCOc1ccc(CC2SC(=O)NC2=O)cc1)c1ccccn1 (stereo not given), Clc1ccc2c(c1)C(N1CCNCC1)=Nc1ccccc1O2, CC(C)C(C)(C)C(C)(C)C(C)(C)S, O=C(O)CCSCCC(=O)O, CNCCCC12CCC(c3ccccc31)c1ccccc12, O=C1c2ccccc2C(=O)N1SC1CCCCC1, O=C(COc1ccc(Cl)cc1)N1CCN(Cc2ccc3c(c2)OCO3)CC1, CC1=CCC2C(C1)C2(C)C (stereo not given), CCCCCCCCC=O, NNc1nc(-c2ccc(N)cc2)cs1, c1cc(C(c2ccc(OCC3CO3)cc2)c2ccc(OCC3CO3)cc2)ccc1OCC1CO1 (stereo not given)

AC50, active:
C#C[C@]1(O)CC[C@H]2[C@@H]3CCC4=Cc5oncc5C[C@]4(C)[C@H]3CC[C@@]21C 11.5 µM, COC(=O)C1=C(C)NC(C)=C(C(=O)OCCN(C)Cc2ccccc2)C1c1cccc([N+](=O)[O-])c1 (stereo not given) 9.13 µM, Cc1cc(C2(c3cc(C)c(O)cc3C)OS(=O)(=O)c3ccccc32)c(C)cc1O 5.05 µM, CCCC(=O)c1cc(O)c(O)cc1O 7.55 µM, CC1COc2ccccc2N1C(=O)C(Cl)Cl (stereo not given) 0.0627 µM
